Screening results deposited in PubChem BioAssay by several laboratories.
ERb coact inh: blocks coactivator binding to human estrogen receptor beta. Q92731. TR-FRET ER-beta LBD / SRC1-Cy5 peptide binding; receptor agonist-loaded with 1 µM estradiol. inhibition, % at 25.6 µM. AID 633. 86,000 tested, 1.3% active;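 active means compounds whose percent inhibition of the receptor-coactivator binding signal exceeds about 50% in the single-dose screen, limit read from the data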;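 further: 0% = receptor plus peptide wells without compound and 100% = peptide-only wells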
ERa coact inh: ER-alpha (human) coactivator binding inhibition; P03372; TR-FRET ER-alpha LBD / SRC-1 peptide, estradiol-bound; inhibition, % at 25.6 µM; 86,000 tested, 1.7% active; in the data active means inhibition above about 50%;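 further: 0% = receptor plus peptide control and 100% = peptide only without receptor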
EphB4 antag: EphB4-ephrin-B2 interaction antagonism; EphB4 LBD / TNYL-RAW-Alexa532 peptide, fluorescence polarization; P54760; inhibition, % at 7 µM; 97,000 tested, 0.15% active;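 active means inhibition above the screen-wide mean inhibition plus 3 SD, cut at about 15% in these data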;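 further: 0% = DMSO wells and 100% = excess unlabeled TNYL-RAW peptide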
ERa SRC1 pot: ER-alpha (human) coactivator binding potentiation. P03372. TR-FRET ERalpha-LBD/SRC-Cy5 coactivator binding, 2 h; 100 = basal binding, no effect. coactivator binding (% of control), % at 25.6 µM. 86,000 tested, 1.3% active. AID 639; in the data active means activity above about 200%;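 further: binding measured in presence of low estradiol as agonist stimulus; 0% = peptide alone without receptor and 100% = receptor with peptide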
Calb biofilm kill: kills Candida albicans biofilms. C. albicans biofilm + clotrimazole, Alamar Blue. inhibition, % at 6 µM. 85,000 tested, 0.14% active;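 active means inhibition above 20%; inactive means inhibition below 20%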;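 further: preformed 24 hr biofilms exposed to compound for 48 hr; 0% = biofilm without compound and 100% = blank killed by clotrimazole plus chlorhexidine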
MT1-MMP txn act: activates MT1-MMP transcription | HT1080 MT1-MMP promoter luciferase reporter, luminescence, overnight; hits give high values | activation factor at 10 µM | 86,000 tested, 0.16% active | AID 750;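 active means activation factor of at least 2 for MT1-MMP transcription at 10 µM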
Starred values were filed as active, the others as inactive; . = no result shown; [ ] = another dose, or the depositor's remark. Compounds with a hit are over-represented: about 3.2% of the library has one in this group of screens.

SMILES	ERb coact inh	ERa coact inh	EphB4 antag	ERa SRC1 pot	Calb biofilm kill	MT1-MMP txn act
Cc1cc(Br)c2c(c1)=C(c1sc(N3CCCCCC3)nc1O)C(=O)N=2	50	74*[fluorescence artefact?]	-1	179	-6	1.1
CCCCC(C(=O)NCCC(C)C)N(CCCN1CCOCC1)C(=O)c1snc(C(N)=O)c1N (stereo not drawn)	6	-8	4	75	9	1.1
Cc1nc(NCc2ccc3c(c2)OCO3)c2nnn(Cc3ccccc3)c2n1	27	63*[fluorescence artefact?]	.	154	5	1.1
CC(C)(C)NC(=O)C12CCC(C)(c3nc4ccccc4nc31)C2(C)C (stereo not drawn)	4	-2	-1	96	1	1.1
CCOC(=O)N1CCN(S(=O)(=O)c2ccc3c(c2)oc(=O)n3C)CC1	3	-3	3	111	8	1.2
Cc1cccn2c(=O)c3cc(C#N)c(=NC(=O)c4ccccc4)n(Cc4ccco4)c3nc12	41	63*[fluorescence artefact?]	.	177	2	0.9
CCN1C(=S)SC(=O)C1=C1C=C(C)N(CCO)C(C)=C1	-2	-22	.	244*[fluorescence artefact?]	7	0.8
N#Cc1c(NC(=O)CSc2ncccn2)oc(-c2ccccc2)c1-c1ccccc1	45	60*	9	60	4	1.1
CCn1c(SCc2nc(-c3ccccc3)no2)nc2ccccc21	-3	-2	5	98	5	1.1
COc1ccc2nc(-c3ccco3)c(-c3ccco3)nc2c1	98*[fluorescence artefact?]	97*[fluorescence artefact?]	4	12	0	0.9
Clc1ccc2c(c1)C1OCCC1C(c1ccco1)N2 (stereo not drawn)	-4	-12	-9	103	0	1.4
Cc1ccc(S(=O)(=O)N2CCN(C(=O)COc3ccc(-c4nnco4)cc3)CC2)cc1	-28	-28	5	118	8	1
COc1ccc(C(c2nnnn2CCc2ccccc2)N2CCN(C3CCCC3)CC2)cc1OC (stereo not drawn)	93*[fluorescence artefact?]	-1	0	102	5	1.2
Cc1cccc(C(=O)N=c2c(C#N)cc3c(=O)n4cccc(C)c4nc3n2Cc2ccco2)c1	30	30	-4	150	9	1
Cc1nnc2sc(-c3ccc(NC(=O)c4ccc(-c5ccc(Cl)cc5Cl)o4)cc3)nn12	49	70*	-6	110	4	1.2
Clc1ccc(Br)cc1-c1nc(-c2cccnc2)no1	27	38	8	207*[fluorescence artefact?]	2	1.6
CC(=O)N1C(=O)C(=C2C=C(C)OC(C)=C2)c2ccccc21	-2	-11	-1	119	-3	1.1
O=C(c1ccccc1)[C@H]1[C@H](c2ccccc2)[C@@]2(N=C(c3ccccc3)OC2=O)C2c3ccccc3C=NN21 (stereo partly drawn)	-5	-4	-1	57	7	1.6
Cc1occc1C(=O)NCCCc1ccccc1	58*	4	-5	103	4	1.3
COC(=O)c1ccc(NC(=O)c2sc3nc(-c4ccccc4)cn3c2C)cc1	43	39	1	537*[fluorescence artefact?]	3	1
Nc1ccc(-c2nc3c(Cl)c(N)ccc3[nH]2)cc1	53*[fluorescence artefact?]	6	-4	109	-2	1
O=C(Nc1ccc(-n2nncc2-c2ccco2)cc1)c1cccc(F)c1	17	16	-2	99	5	1.1
COc1nc2cc(C)ccc2cc1-c1noc(-c2cccnc2)n1	41	50*[fluorescence artefact?]	.	189	3	1.2
CCC(C)N1CCN(C(=O)c2cccs2)CC1 (stereo not drawn)	1	16	1	124	-2	1.1
CC(=O)c1c(COC(=O)c2cccnc2)nc2ccccc2[n+]1[O-]	57*[fluorescence artefact?]	65*[fluorescence artefact?]	0	52	6	1.1
SMILES	ERb coact inh	ERa coact inh	EphB4 antag	ERa SRC1 pot	Calb biofilm kill	MT1-MMP txn act
CCOC(=O)c1sc(NC(=O)c2c(C)nn(Cc3ccccc3)c2C)cc1C	-3	6	-11	202*	5	1
O=c1c2cc(N3CCOCC3)ccc2[nH]c(=S)n1Cc1ccco1	51*	47	.	99	9	1.4
CCC/C(=N/Nc1ccc(Cl)cc1)c1cnnc(-c2ccccc2)n1	67*[fluorescence artefact?]	94*	5	12	6	1.1
O=c1c2ccccc2nnn1CSc1nnc(-c2ccc3c(c2)OCO3)o1	4	3	-5	121	6	0.8
CC1(C)Cc2c(c(-c3ccco3)[nH]c(=O)c2C#N)CS1	62*[fluorescence artefact?]	-12	.	112	6	1
CCc1nc2oc3cc(OC)ccc3c(=O)c2c(=O)n1Cc1ccco1	59*	37	0	78	7	1.2
O=C(CCC1COc2ccccc2O1)Nc1cccnc1 (stereo not drawn)	-2	0	-8	89	9	1.3
CCOC(=O)Cc1nnc(NC(=O)C(CC)Sc2nc(C)cc(C)n2)s1 (stereo not drawn)	-5	-7	2	108	11	.
O=C(O)CCC(=O)NNC(=O)CCC(=O)NCc1ccccc1	.	.	-9	.	.	.
Cc1ccc(NC(=O)/C(=C/c2cccc([N+](=O)[O-])c2)NC(=O)C2CCCCC2)c(C)c1	28	55*	6	64	6	1
